Test [1] can be described thus: resazurin metabolic signal in HepG2 cells – cell-based, resazurin fluorescence, 24 h, PK04 Diversity Set, profiling panel (AID 1172). The settings on record: HepG2 viability, higher = more signal. (The colour change of resazurin is a common sign of viable cells or microbes.)
Test [2] is described as follows: budding yeast growth changes without added modifier – OD600, strain BY4716, 24 h, basal condition, primary screen (AID 1173). The settings on record: S. cerevisiae BY4716 growth, OD600, 24 h; higher = more signal, called active from +8 up or from −8 down.
Test [3] is described as follows: viability profiling in MM1S myeloma cells – cell-based, resazurin fluorescence, basal, 24 h, PK04 Diversity Set, profiling panel (AID 1174).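 Also: MM1S multiple myeloma cell line.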 The note with it: higher = more signal, called active from +8 up or from −8 down.
In test [4] the target is Dihydroorotate dehydrogenase (quinone), mitochondrial (Plasmodium falciparum (isolate 3D7)) (UniProt Q08210). As to the kind of experiment: inhibition of P. falciparum DHODH – biochemical, C-terminal His tag, absorbance 600 nm, primary screen (AID 1175).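 Also: recombinant parasite enzyme with a five histidine tag at its C terminus.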 The note with it: PfDHODH enzyme, DCIP absorbance 600 nm; higher = more signal, called active from +8 up or from −8 down.
Dihydroorotate dehydrogenase (quinone), mitochondrial (Plasmodium falciparum (isolate 3D7)), sequence (Q08210 whole entry, looked up): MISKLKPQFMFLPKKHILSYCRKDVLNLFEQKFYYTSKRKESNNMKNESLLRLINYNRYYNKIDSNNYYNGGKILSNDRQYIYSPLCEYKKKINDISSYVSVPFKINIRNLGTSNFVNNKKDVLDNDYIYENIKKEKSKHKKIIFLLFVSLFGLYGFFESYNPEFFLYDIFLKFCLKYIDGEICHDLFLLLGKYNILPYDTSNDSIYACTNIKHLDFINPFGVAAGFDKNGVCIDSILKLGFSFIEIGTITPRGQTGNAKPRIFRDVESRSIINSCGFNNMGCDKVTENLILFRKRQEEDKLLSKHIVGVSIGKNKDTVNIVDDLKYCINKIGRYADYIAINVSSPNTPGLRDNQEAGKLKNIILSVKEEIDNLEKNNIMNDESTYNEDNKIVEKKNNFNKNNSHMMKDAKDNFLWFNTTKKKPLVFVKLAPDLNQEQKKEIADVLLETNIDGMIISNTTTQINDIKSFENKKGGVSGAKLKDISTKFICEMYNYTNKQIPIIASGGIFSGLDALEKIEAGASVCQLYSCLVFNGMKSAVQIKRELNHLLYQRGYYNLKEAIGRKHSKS

Test [5] is described as follows: inhibition of PAO1 biofilm formation – strain PAO1, LB-PBS medium, absorbance 600 nm, primary screen (AID 1176). The note with it: P. aeruginosa PAO1 growth/biofilm, A600, 12 h; higher = more signal.
Test [6] in a line: growth modulation of vineyard yeast isolate – strain RM11-1a, OD600, basal, 24 h, primary screen (AID 1177).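 Also: cultures grown under basal conditions with no added stressor.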 The settings on record: S. cerevisiae RM11-1a growth, OD600, 24 h; higher = more signal, called active from +8 up or from −8 down.
Test [7] in a line: growth of efflux-deficient E. coli DRC39 – strain DRC39, OD650, 24 h, E. coli filamentation inducers, primary screen (AID 1178).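 Also: growth measured as culture turbidity by optical density at 650 nm.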 The settings on record: E. coli DRC39 acrAB, higher = more signal, called active from +8 up or from −8 down.
Test [8] can be described thus: growth of efflux-deficient E. coli DRC39 – strain DRC39, OD650, 48 h, E. coli filamentation inducers, primary screen (AID 1179).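 Also: screen aims at cell division blockers that make cells filament.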 The note with it: E. coli DRC39 delta-acrAB growth, higher = more signal, called active from +8 up or from −8 down.
Test [9] can be described thus: viability profiling in RPMI8226 myeloma cells – cell-based, resazurin fluorescence, basal, 24 h, PK04 Diversity Set, profiling panel (AID 1180).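 Also: RPMI8826 multiple myeloma cell line at 5000 cells per well.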 The settings on record: higher = more signal.
Test [10] deals with E3 ubiquitin-protein ligase XIAP (Homo sapiens) (UniProt P98170). As to the kind of experiment: small molecules binding XIAP protein – biophysical, small-molecule microarray, fluorescence 635 nm, primary screen (AID 1181).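 Also: score merges 667 nm emission and signal to noise over triplicate slides.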 The settings on record: higher = more signal.
E3 ubiquitin-protein ligase XIAP (Homo sapiens), sequence (P98170 whole entry, looked up, the tested form may be a part): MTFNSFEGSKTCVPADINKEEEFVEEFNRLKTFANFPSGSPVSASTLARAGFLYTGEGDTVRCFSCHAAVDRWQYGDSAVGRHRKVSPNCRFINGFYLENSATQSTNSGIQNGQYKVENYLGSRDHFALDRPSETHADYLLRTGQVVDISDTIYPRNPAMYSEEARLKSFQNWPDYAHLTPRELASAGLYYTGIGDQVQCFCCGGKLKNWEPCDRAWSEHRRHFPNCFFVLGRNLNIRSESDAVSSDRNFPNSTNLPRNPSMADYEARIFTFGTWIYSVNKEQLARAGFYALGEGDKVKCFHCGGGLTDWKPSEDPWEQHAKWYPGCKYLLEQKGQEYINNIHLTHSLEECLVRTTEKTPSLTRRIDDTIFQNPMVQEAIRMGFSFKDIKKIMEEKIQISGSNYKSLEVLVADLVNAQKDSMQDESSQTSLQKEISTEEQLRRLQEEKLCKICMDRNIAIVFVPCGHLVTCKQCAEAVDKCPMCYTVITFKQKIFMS
Test [11] deals with XIP peptide (Xip251-270) binding. As to the kind of experiment: XIP fragment 251-270 binding compounds – biochemical, small-molecule microarray, fluorescence 635/667 nm, 0.1 µg/mL protein, primary screen (AID 1182). The settings on record: fluorescent protein binding, 635 nm, higher = more signal, called active from +8 up or from −8 down.
The subject of another test is XIP peptide (Xip251-270). As to the kind of experiment: compounds binding XIP fragment 251-270 – biochemical, small-molecule microarray, fluorescence 635/667 nm, 0.5 µg/mL protein, primary screen (AID 1183). The settings on record: fluorescence 635 nm, higher = more signal.
Test [12] in a line: blood-stage malaria parasite viability loss – strain 3D7, DAPI fluorescence, 100 nL, primary screen (AID 1184).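 Also: parasites grown inside human red blood cells in medium with human serum.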 The note with it: P. falciparum 3D7 growth, 3 d, higher = more signal.
Test [13] deals with Homeobox protein Hox-A13 (Mus musculus) (UniProt Q62424). As to the kind of experiment: disruptors of Hoxa13 oligonucleotide interaction – biochemical, fluorescence polarization, labeled oligonucleotide, primary screen (AID 1185). The note with it: Hoxa13:DNA binding, 15 min, higher = more signal, called active from +8 up or from −8 down. (Polarisation of emitted light reports the rotation of a fluorescent probe.)
Homeobox protein Hox-A13 (Mus musculus), sequence (Q62424 whole entry, looked up): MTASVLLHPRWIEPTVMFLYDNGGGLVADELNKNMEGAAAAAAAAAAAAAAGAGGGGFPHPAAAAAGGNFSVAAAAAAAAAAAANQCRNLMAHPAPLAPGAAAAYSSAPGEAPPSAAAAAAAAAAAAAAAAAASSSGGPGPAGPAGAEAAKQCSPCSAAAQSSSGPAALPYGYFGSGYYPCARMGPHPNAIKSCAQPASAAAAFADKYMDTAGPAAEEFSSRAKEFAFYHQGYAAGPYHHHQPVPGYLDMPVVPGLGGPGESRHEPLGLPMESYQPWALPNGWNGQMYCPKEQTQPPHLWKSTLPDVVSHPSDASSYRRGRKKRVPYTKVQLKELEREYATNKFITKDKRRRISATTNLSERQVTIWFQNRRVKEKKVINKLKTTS

The nature of test [14]: blockers of DNA damage checkpoint Chk1 activation – imaging, HeLa, hydroxyurea, phospho-Chk1 antibody, percent positive cells, primary screen (AID 1186). The note with it: hydroxyurea-induced phospho-Chk1 immunofluorescence imaging, higher = more signal.
A short description of test [15]: blockers of DNA damage checkpoint Chk1 activation – imaging, HeLa, hydroxyurea, phospho-Chk1 nuclear intensity, primary screen (AID 1187). The note with it: hydroxyurea-induced phospho-Chk1 immunofluorescence imaging, higher = more signal.

Activity calls are given as the source filed them. Unless noted, no rule for the calls is given here.

`C=C(C(=O)CC[C@H](OC(C)=O)c1ccccc1OCCO)C(C)C`: the z-score in test [1] is -1.64; in test [2], -18.4 (active); in [3], -1 (inactive); in test [5], -0.493 (inactive); in test [6], -22.2 (active); in test [7], -0.587 (inactive). Moreover, the z-score in test [8] is -0.573 (inactive); in [9] it was -1.62; in [12], -2.09; in test [13] it was -0.163 (inactive); in [14] it was -0.145 (inactive); in test [15], -0.0797 (inactive). Also, the composite z-score is -9.12 (active) in test [4], 0.42 in [10], -0.571 (inactive) in [11] and 0.332 in the test on XIP peptide (Xip251-270).

`COC(=O)[C@@]1(Cc2ccc(OC)cc2)[C@H]2c3cc(C(=O)N4CCCC4)n(Cc4nc5ccccc5[nH]4)c3C[C@H]2CN1C(=O)c1ccccc1`: the z-score is 0.0719 in test [1]; 1.36 (inactive) in test [2]; -1.79 (inactive) in [3]; -0.222 (inactive) in [5]; 0.736 (inactive) in test [6]; -0.0181 (inactive) in [7]. In addition, the z-score in test [8] is -0.104 (inactive); in [9] it was -1.2; in test [12] it was -1.22; in [13], -2.23 (inactive); in test [14], 0.732 (inactive); in [15], 0.409 (inactive). Also, the composite z-score in [4] was 0.98 (inactive); in test [10] it was 0.62; in [11], 1.01 (inactive); with XIP peptide (Xip251-270), 0.636.

Consider `C=C(CCCC)/C(=C/C[C@H](OC(=O)c1ccncc1)c1ccc(OCCO)cc1)c1cc(C(=O)OC)ccc1OC`, for which the z-score was -0.113 in test [1]; 0.409 (inactive) in [2]; -0.266 (inactive) in test [3]; -0.693 (inactive) in test [5]; 0.395 (inactive) in test [6]; -0.981 (inactive) in [7]. Also, the z-score was -0.581 (inactive) in [8]; -0.691 in [9]; -3.09 in test [12]; -2.79 (inactive) in test [13]; -1.01 (inactive) in test [14]; -0.504 (inactive) in test [15]. For the same molecule, the composite z-score in [4] was -4.01 (inactive); in [10], 0.22; in [11], -0.235 (inactive); with XIP peptide (Xip251-270) it was -0.132.

As for `C=C(/C(=C/C[C@H](OC(=O)c1ccncc1)c1ccc(OCCO)cc1)c1cc(C(=O)OC)ccc1OC)C(C)C`, the z-score in [1] is 0.438; in test [2] it was -1.44 (inactive); in [3], -0.0968 (inactive); in test [5] it was -0.681 (inactive); in [6] it was -0.517 (inactive); in test [7], -0.427 (inactive). Besides, the z-score is -0.579 (inactive) in test [8]; -0.0979 in test [9]; -2.87 in test [12]; -3.23 (inactive) in test [13]; -0.962 (inactive) in test [14]; -0.621 (inactive) in [15]. Also, the composite z-score is -1.88 (inactive) in test [4], -0.0095 in [10], 0.249 (inactive) in test [11] and 0.505 with XIP peptide (Xip251-270).

Consider `[N-]=[N+]=Nc1ccccc1C[C@@]1(C(=O)N2CCCCC2)N=C(c2ccc(OCCCO)cc2)O[C@@H]1c1ccccc1`, for which the z-score is 1.9 in test [1]; -2.84 (inactive) in test [2]; -0.351 (inactive) in test [3]; 3.16 (inactive) in test [5]; 0.076 (inactive) in [6]; 1.38 (inactive) in test [7]. The z-score was 0.887 (inactive) in test [8]; -0.0538 in test [9]; -2.19 in [12]; -5.04 (inactive) in [13]; -0.878 (inactive) in test [14]; -0.654 (inactive) in test [15]. The composite z-score in test [4] was 0.496 (inactive); in test [10], -0.236; in [11], -0.0034 (inactive); in the test on XIP peptide (Xip251-270), 0.727.

The values are drawn from PubChem BioAssay.
